Source: PubChem BioAssay (NCI)
This is part of a sample that, as a whole, favours compounds with a hit. Of some 83,000 tested, about 20% had one in any assay.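 In brief: 96-well plates, 48 h treatment, single concentration, percent growth endpoint.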 Unmarked numbers belong to inactive results. Active and inactive are the calls of the source. Rule for the calls: active = growth percent below 10; inactive = the rest.

Assays:
Assay in all cases: NCI-60 one-dose screen, 48 h (100 = growth as untreated, 0 = no growth, -100 = all killed)
Details in all cases: 10 µM unless noted
T-47D breast = tested on: T-47D breast
BT-549 breast = tested on: BT-549 breast
MDA-MB-435 melanoma = tested on: MDA-MB-435 melanoma
SW-620 colon = tested on: SW-620 colon
MCF7 breast = tested on: MCF7 breast
HCT-116 colon = tested on: HCT-116 colon
HCC-2998 colon = tested on: HCC-2998 colon
KM12 colon = tested on: KM12 colon

Structure (SMILES) | growth (T-47D breast) | growth (BT-549 breast) | growth (MDA-MB-435 melanoma) | growth (SW-620 colon) | growth (MCF7 breast) | growth (HCT-116 colon) | growth (HCC-2998 colon) | growth (KM12 colon)
O=C1C(=O)c2ccccc2C(O)=C1CCCc1ccc(C2CCCCC2)cc1 | 44% | 52.6% | 53.7% | 36.8% | 32.9% | 19.4% | 29.5% | 24.2%
Cc1ccc(S(=O)(=O)Nc2ccc(-c3cc(-c4cccc(F)c4)c(C#N)c(=O)[nH]3)cc2)cc1 | 41.9% | 74.7% | 96.3% | 73.5% | 16.9% | 8.61% (active) | 104% | 72.9%
Nc1ccc(Br)cn1 | 98.7% | 94.7% | 113% | 104% | 110% | 96.4% | 98.1% | 
CN1CCN(CC#CCn2c3c(c4ccccc42)C[C@]2(C)[C@H]4CC[C@@H]5[C@H]6[C@H]7OC(=O)[C@@]6(CCC7(C)C)CC[C@@]5(C)[C@]4(C)CC[C@H]2C3(C)C)CC1 | 104% | 89.5% | 97.8% | 91.2% | 67.7% | 35.1% | 106% | 93.7%
COc1cc2ncnc(Nc3ccc(OCc4cccc(F)c4)c(Cl)c3)c2cc1NC(=O)C1CCCC1 | 24.9% | 103% | 89.4% | 98.4% | 84.4% | 83.4% | 103% | 94.9%
CC1(C)C=CC[C@]2(C)[C@H]3CC[C@@H]4[C@H]5[C@H](C(=O)/C=C/c6cccnc6)CC[C@]5(CO)CC[C@@]4(C)[C@]3(C)CC[C@@H]12 | -74.5% (active) | -81% (active) | -57.1% (active) | -59% (active) | -21.8% (active) | -88.6% (active) | -66.8% (active) | -80.7% (active)
COc1ccc2[nH]cc(-c3nc(-c4c[nH]c5ncccc45)cs3)c2c1 | 67.1% | 36.8% | 54% | 19% | 32.5% | 18.1% | 70.4% | 25.3%
CC(=O)O[C@@H]1CCN2C(=O)N(C)c3ccccc3[C@@H]2C1 | 92.8% | 108% | 107% | 113% | 94.6% | 102% | 104% | 116%
COC(=O)[C@]12CC[C@@H](C(/C=C/c3cccnc3)=N/O)[C@@H]1[C@H]1CC[C@@H]3[C@@]4(C)CC(=C/c5cccnc5)/C(=N/O)C(C)(C)[C@@H]4CC[C@@]3(C)[C@]1(C)CC2 | 27.3% | 22.8% | 36.2% | 45.5% | 25.6% | 18.9% | 45.9% | 37.7%
COC(=O)CNc1nc(N(C)O)nc(N(C)O)n1 | 64.8% | 66.9% | 65.7% | 42.8% | 30.7% | 13.8% | 23.4% | 45.2%
Cn1nc(-c2ccccc2)c2c(-c3ccccc3)onc2c1=O | 26.8% | 47.4% | -1.78% (active) | 28.9% | 23.6% | 42.5% | 74.5% | 33.7%
COc1ccc(-c2n/c(=C\c3c(O)[nH]c4ccc(OC)cc34)cc3c2=Nc2ccccc2-3)cc1 | 93% | -20.1% (active) | 3.6% (active) | 0.413% (active) | -22.7% (active) | -72.6% (active) | 22.7% | 8.66% (active)
C=C1C(=O)O[C@H]2[C@H]1CC/C(Cn1cc(-c3ccc(OC)cc3)nn1)=C\CC[C@@]1(C)O[C@@H]21 | -71% (active) | 50% | -26.9% (active) | -50.2% (active) | -41.3% (active) | -83.6% (active) | 2.05% (active) | 65.5%
C=CC(=O)N[C@H](Cc1ccc(-c2cc(Cl)cc(Cl)c2)cc1)[C@H](O)[C@@H](O)C(=O)O | 90% | 87.4% | 102% | 98.1% | 87% | 75.5% | 109% | 99.3%
Cc1ccc(/C=C(\C#N)c2cc3ccccc3n2C)cc1 | 54.9% | 0.46% (active) | -1.88% (active) | 31.8% | 18.4% | 16.2% | 17.4% | 22.3%
CC(C)C[C@@H](NC(=O)[C@@H](Cc1ccccc1)NC(=O)c1cnccn1)B1O[C@H]2[C@H](O)[C@@H](C(=O)NCCCC[C@@H]3NC(=O)[C@@H](Cc4ccccc4)NC(=O)[C@H](CC(=O)O)NC(=O)CNC(=O)[C@H](CCCN=C(N)N)NC3=O)O[C@@H](CN)[C@H]2O1 | -70.4% (active) | -66.1% (active) | -78.1% (active) | -47.7% (active) | -17.1% (active) | -50% (active) | -78.9% (active) | -43.9% (active)
Fc1ccc(Nc2nc(Nc3ccc(-c4nc5ccccc5[nH]4)cc3)nc(N3CCCC3)n2)cc1 | 44.6% | 85.1% | 98.1% | 0.692% (active) | 32.7% | -53.6% (active) | 55.7% | 83.8%
O=C(NO)c1ccc(Cn2c(=O)n(CCc3ccc(O)cc3)c(=O)c3ccccc32)cc1 | 11.8% | 65.7% | -15.6% (active) | 22.4% | 44.5% | 24.9% | 79% | 22.7%
COC(=O)[C@]12CC[C@@H](C)[C@H](C)[C@@H]1C1=CC[C@@H]3[C@@]4(C)C[C@@H](OC(C)=O)[C@H](O)[C@@](C)(COC(C)=O)[C@@H]4[C@H](O)C[C@@]3(C)[C@]1(C)CC2 | -66.3% (active) | -85.8% (active) | -81.7% (active) | -80.9% (active) | -78.7% (active) | -69.5% (active) | -89.7% (active) | -75.4% (active)
CCSc1sc(-c2ccc(C)cc2)nc1[P+](c1ccccc1)(c1ccccc1)c1ccccc1 | -22% (active) | -19.1% (active) | -26.8% (active) | 4.99% (active) | -4.84% (active) | -20.9% (active) | -23.1% (active) | -63.2% (active)
Cc1ccc(-c2ccc(Nc3ccccc3)nn2)cc1S(N)(=O)=O | 84.2% | 80.6% | 8.3% (active) | 51.7% | 78.1% | 79% | 59.8% | 39.3%
Fc1ccc2c(c1)c(-c1nc(-c3c[nH]c4ncccc34)cs1)cn2CCCN1CCCCC1 | 67.5% | 88.8% | -20% (active) | -34.9% (active) | 21.6% | 45.3% | 98.8% | 68.3%
COc1cc2nc(Cl)nc(Nc3cccc(C(=O)/C=C/c4ccc(Cl)cc4)c3)c2cc1OC | 71.1% | 67% | 69.9% | -5.87% (active) | 19.7% | -0.905% (active) | 93.4% | 40.5%
CC(C)c1cc(C(=O)O)c(O)c(C(C)C)c1.CC(C)c1cc(C(=O)O)c(O)c(C(C)C)c1.[Mn] | 82% | 91.2% | 108% | 106% | 104% | 103% | 134% | 98.1%
O=S(=O)(NCCNc1cc(-c2cn(-c3ccccc3)nc2-c2cccc(O)c2)ccn1)c1ccccc1 | 26.4% | 67.8% | 14.7% | 44.4% | 37.2% | 49.5% | 25.4% | 36.7%
Cn1c(/C(C#N)=C/c2ccc3ccccc3c2)cc2ccccc21 | 73.4% | -16.6% (active) | -14.7% (active) | 26.4% | 14.1% | 8.56% (active) | 16.9% | 15.1%
CCCCC[C@H]1C/C=C2/C(=O)C=C[C@@H]2C/C=C\CCCC(=O)O[C@@H](CCCCC)C/C=C2/C(=O)C=C[C@@H]2C/C=C\CCCC(=O)O1 | -74.8% (active) | -72.9% (active) | -78.9% (active) | -54.1% (active) | -70.9% (active) | -96.4% (active) | -79.5% (active) | -86.3% (active)
COc1ccc2c(c1)c(-c1nc(-c3c[nH]c4ncccc34)cs1)cn2CCCN1CCCCC1 | 66.1% | 67.5% | -84.6% (active) | -43.3% (active) | 10% (active) | 25.9% | 88.5% | 47.3%
CC1(C)NCCC[C@]2(C)[C@H]3CC[C@@H]4[C@H]5[C@H](C(=O)/C=C/c6ccccn6)CC[C@]5(CO)CC[C@@]4(C)[C@]3(C)CC[C@@H]12 | 30.7% | 64.6% | 57.3% | -51% (active) | 20.3% | -7.47% (active) | 47.9% | 25.5%
O=c1c(CNc2ccc(S(=O)(=O)Nc3nccs3)cc2)coc2ccccc12 | 94.3% | 99.5% | 112% | 101% | 110% | 100% | 105% | 111%
